PPARg SRC3 recr – promotes SRC-3 coactivator recruitment by human PPARgamma; P37231; biochemical PPARgamma/SRC-3 coactivator recruitment assay; activation, % at 8 µM; 0.26% of 200,000 active; AID 731; in the data active means activation above about 23%;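 further: 0% = DMSO and 100% = reference agonist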
Target sequence (P37231 whole entry, looked up): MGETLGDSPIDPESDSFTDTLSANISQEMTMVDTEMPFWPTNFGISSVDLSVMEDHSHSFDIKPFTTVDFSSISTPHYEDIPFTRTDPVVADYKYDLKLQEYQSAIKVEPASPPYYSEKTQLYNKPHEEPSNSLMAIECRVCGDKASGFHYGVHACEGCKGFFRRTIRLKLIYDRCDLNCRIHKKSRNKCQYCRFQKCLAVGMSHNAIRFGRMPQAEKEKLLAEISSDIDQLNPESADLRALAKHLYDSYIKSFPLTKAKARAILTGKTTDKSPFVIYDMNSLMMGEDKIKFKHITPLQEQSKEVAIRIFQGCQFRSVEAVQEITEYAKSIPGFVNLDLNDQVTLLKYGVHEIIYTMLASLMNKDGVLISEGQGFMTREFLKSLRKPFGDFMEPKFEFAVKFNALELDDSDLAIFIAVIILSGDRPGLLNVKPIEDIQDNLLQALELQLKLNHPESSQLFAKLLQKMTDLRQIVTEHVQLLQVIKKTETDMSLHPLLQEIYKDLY
SRC1 TRFRET art – TR-FRET artefact, counter-screen to PPARgamma/SRC-1 agonist assay. TR-FRET detection artefact counter-screen, emission ratio; hits give high values. TR-FRET ratio at 8 µM. 0.34% of 99,000 active; in the data active means TR-FRET ratio above about 2300
PPARg SRC2 recr – promotes SRC-2 coactivator recruitment by human PPARgamma. 0.34% of 200,000 active. PPARgamma LBD-SRC-2 recruitment, biochemical. P37231. activation, % at 8 µM. AID 1032; in the data active means activation above about 22%;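 further: 0% = vehicle and 100% = reference agonist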
SRC3 TRFRET art – flags TR-FRET format artefacts in PPARgamma SRC-3 recruitment agonist screen. 0.39% of 99,000 active. TR-FRET artefact counter-screen, PPARgamma/SRC-3 format; hits give high values. TR-FRET ratio at 8 µM
PPARg SRC1 recr – PPARgamma-driven SRC-1 recruitment agonism; P37231; PPARgamma-SRC-1 coactivator recruitment biochemical assay; activation, % at 8 µM; 0.41% of 200,000 active; in the data active means activation above about 19%;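 further: 0% = DMSO and 100% = reference agonist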
TR-FRET SRC-2 ct – TR-FRET artefact, counter-screen to PPARgamma/SRC-2 agonist assay; hits give high values; TR-FRET ratio at 8 µM; 0.4% of 200,000 active; AID 1049
Active calls of the source: *; · = no result shown. Sampled rows, rich in hits. Any-hit rate of the full collection: about 0.9%. Unless noted, no stated cut-off is given here; in the data, active means TR-FRET ratio above about 2000; inactive means the rest.

SMILES	PPARg SRC3 recr	SRC1 TRFRET art	PPARg SRC2 recr	SRC3 TRFRET art	PPARg SRC1 recr	TR-FRET SRC-2 ct
CCC(=O)N1CCN(c2nc3ccccc3s2)CC1	9	·	4	·	0	1508
CCCCn1c(-c2cc(Cl)ccc2OC)n[nH]c1=S	19	·	22*	·	14	1787
Cc1ccc(-c2csc(NC(=O)c3cc([N+](=O)[O-])ccc3N3CCOCC3)n2)cc1	23*	1659	-6	2579*	1	1581
O=C(C1=C[C@@H](c2ccc(C(F)(F)F)cc2)C[C@@H](OCCCCO)O1)N1CCN(Cc2ccc3c(c2)OCO3)CC1	32*	1799	0	1594	10	1423
CC(=O)Nc1ccc(Br)c2ccccc12	12	2333*	20	2311*	18	2043*
O=C(c1ccc(Br)cc1)c1sc(N2CCOCC2)nc1-c1ccccc1	10	2046	15	2783*	15	1756
Cc1c(Cl)cccc1NC(=O)CCCn1nc([N+](=O)[O-])cc1C	2	2085	14	1427	7	2111*
COc1cc(-c2nc(-c3ccc(Br)o3)no2)cc(OC)c1OC	-6	·	13	·	10	1695
CCOC(=O)c1sc(=NC(=O)CCSc2ccccc2)n(C)c1C	6	2065	-4	2393*	6	1413
O=C(COC(=O)c1cc(-c2ccc(Cl)s2)nc2ccccc12)NCc1ccco1	18	·	19	·	13	1744
O=C(Nc1ccc2oc(-c3ccncc3)nc2c1)c1ccc(F)cc1	9	1768	7	1522	9	1538
O=C(Oc1cccc(C(=S)N2CCOCC2)c1)c1cc([N+](=O)[O-])cc([N+](=O)[O-])c1	-1	1645	1	1574	-2	1320
N#CC1=C(N)OC2=C(CC/C2=C\c2ccc(F)cc2)C1c1ccc(F)cc1 (stereo not drawn)	1	1727	7	1626	-6	1504
Cc1ccc(C)c(N2CCN(C(=O)CCCn3c(=S)[nH]c4cc5c(cc4c3=O)OCO5)CC2)c1	11	·	10	·	9	2000*
N#C/C(=C\c1ccc(OCC(N)=O)cc1)c1ccccc1	3	2068	6	1667	10	1734
CC1(C)CC(=O)c2cc3c(N)c(C(=O)NCc4ccccc4)sc3nc2C1	-8	·	-4	·	0	1548
CCCC(=O)Nc1nnc(-c2ccco2)s1	7	·	5	·	13	1854
CCCCC(=O)Nc1nc2ccc3nc(C)sc3c2s1	0	·	7	·	-4	1978*
COc1c(OC)c(O)c2c(=O)cc(-c3c(O)cccc3O)oc2c1OC	0	1922	2	1661	21*	1598
COc1ccccc1NC(=O)CSc1ncnc2c1oc1ccccc12	13	·	2	·	-5	1618
Cc1cc(O)ccc1N=Cc1c(C(F)(F)F)[nH][nH]c1=O	10	1800	8	1708	7	1808
CCOC(=O)c1sc(=NC(=O)c2ccc(OC(C)C)cc2)n(C)c1C	1	2238	3	1545	43*	1610
O=C1COc2ccc(C(=O)COC(=O)C3CCN(S(=O)(=O)c4cccs4)CC3)cc2N1	17	·	12	·	10	1626
O=C(Nc1cccnc1)c1cc(-c2ccc3c(c2)OCO3)on1	19	·	20	·	12	1992*
CSc1ccccc1NC(=O)Cn1c(-c2cscn2)nc2ccccc21	3	·	1	·	24*	1477
SMILES	PPARg SRC3 recr	SRC1 TRFRET art	PPARg SRC2 recr	SRC3 TRFRET art	PPARg SRC1 recr	TR-FRET SRC-2 ct
N#CC1=C(N)SC(N)=C(C#N)C1c1ccoc1	28*	·	31*	·	21*	2095*
O=C(Nc1ccc(N2CCCCC2)cc1)c1ccccc1	7	·	0	·	19*	1498
Cc1cc(C)c2c(=O)[nH]c(SCc3ccccc3)nc2n1	4	1868	1	1466	-3	1504
COc1ccccc1NC(=O)/C(C#N)=C/c1cc([N+](=O)[O-])ccc1N1CCCC1	2	1865	8	1594	5	1490
O=C(Nc1ccccc1C(=O)NC(Cc1ccc(O)cc1)C(=O)O)c1ccccc1 (stereo not drawn)	4	1971	2	1595	2	1810
CC1CCCCN1C(=O)Nc1cccc(C(F)(F)F)c1 (stereo not drawn)	6	2319*	5	1831	13	1781
CCOc1ccc(N(CCCCO)C(=S)NC(=O)c2ccc(C)c(Br)c2)cc1	5	1844	8	1661	9	1777
CC(C)c1ccc(/C=N/NC(=O)c2c(Cl)cnn2C)cc1	4	1536	-6	1658	1	1610
N#CC1=C(N)OC2=C(CCC/C2=C/c2ccoc2)C1c1ccoc1 (stereo not drawn)	31*	·	18	·	15	1567
O=C(CCCCO)CCCCCCCC[C@H]1N[C@H](CO)[C@H](O)[C@@H]1O[C@@H]1O[C@H](CO)[C@@H](O)[C@H](O)[C@H]1O	3	1598	-1	1387	2	1491
Cc1nc(SCC(=O)OCc2ccccc2)c(C#N)c(-c2ccccc2)c1C(=O)Nc1ccccc1	11	·	-2	·	3	2287*
NC(=O)c1ncc(C(F)(F)F)cc1Oc1cccnc1	3	1688	4	1553	6	1655
CC(NC(=O)c1ccc(OC2CCN(C(=O)c3cccnc3)CC2)cc1)C1CC1 (stereo not drawn)	1	1693	6	1569	10	1545
Cc1ccc(-n2c(C)cc(C3=NNC(=NC4CC4)SC3)c2C)cc1C	-2	1835	7	1611	1	1587
Cc1ccc(NC(=O)CCCCCCCCCCC2COCCO2)c(C)c1 (stereo not drawn)	-3	1529	-4	1347	-9	1603
O=C(Nc1ccc(N2CCCCC2)cc1)c1cncc(Br)c1	5	·	6	·	20*	1438
Cn1nnnc1SCC(=O)NC1CCCc2ccccc21 (stereo not drawn)	6	1990	1	1673	7	1744
Cc1cc(C)c(C#N)c(N)n1	6	1801	6	1419	7	1627
COc1cc(C#N)c(NC(=S)N2CCOCC2)cc1OC	6	2063	12	1717	17	2021*
COc1ccc(Nc2nc(-c3ccccc3)c(C(=O)Nc3cccnc3)s2)cc1	19	2466*	16	2178*	17	1853
Cc1cc(SCC(=O)c2cc3ccccc3o2)nc2ccccc12	2	·	4	·	3	2575*
COc1ccc(N2C(=O)NC(NC(=O)c3cccnc3)(C(F)(F)F)C2=O)cc1 (stereo not drawn)	5	1979	10	1665	7	1649
CN(C)S(=O)(=O)c1ccc(NC(=O)c2cc(-c3cccs3)nc3ccccc23)cc1	15	3250*	2	3343*	4	2669*
